# Sampled rows, rich in hits. Any-hit rate of the full collection: about 2.6%.
# Cruzain Triton = cruzain (T. cruzi) inhibition with detergent; P25779; purified cruzain, Z-FR-AMC fluorescence, 0.01% Triton; Potency, µM, hits mostly inhibitors; 200,000 compounds, 0.43% hits; also: nearly all actives have a fitted effect of over 40% in size
# Target sequence (P25779 123-467 limits assumed): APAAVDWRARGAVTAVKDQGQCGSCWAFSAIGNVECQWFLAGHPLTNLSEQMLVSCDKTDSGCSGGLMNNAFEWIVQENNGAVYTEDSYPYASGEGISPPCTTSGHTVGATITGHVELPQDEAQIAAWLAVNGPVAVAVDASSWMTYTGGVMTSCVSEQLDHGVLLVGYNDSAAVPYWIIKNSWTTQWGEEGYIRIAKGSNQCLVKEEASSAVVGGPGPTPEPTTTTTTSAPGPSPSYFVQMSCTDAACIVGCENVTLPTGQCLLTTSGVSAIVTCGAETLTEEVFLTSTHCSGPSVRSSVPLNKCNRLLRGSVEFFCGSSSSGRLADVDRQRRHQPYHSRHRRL
#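 Read-out: AMC fluorescence (360 nm excitation, 450 nm emission), four reads over 2 min, first-to-third difference used. Conditions: cruzain 1.5 nM, Z-FR-AMC 2 uM, pH 5.5 acetate, 5 mM DTT, 0.01% Triton X-100.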
# Cruzain inh noDet = inhibitors of Trypanosoma cruzi cruzain without detergent. purified cruzain, Z-FR-AMC fluorescence, no detergent. Potency, µM, actives largely listed as inhibitors. 200,000 compounds, 2.3% hits. AID 1476; also: nearly all actives have a fitted effect of over 40% in size
#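 Detergent-free condition (0.00005% Triton X-100) in acetate buffer pH 5.5 with DTT. 1.5 nM enzyme and compound were pre-mixed 15 min, then 2 uM Z-FR-AMC substrate added; reaction progress from fluorescence change between first and third reads (60 s).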
# A number is an active result; i = inactive; ? = inconclusive; ! = a repeat was not active. Calls follow the shape of the dose curve; as a rule, active = well fitted curve in the direction sought with a large enough effect; inconclusive = small, poorly fitted or top-dose-only effect, or another doubt; inactive = no such curve, though single readings can be large; an effect the other way counts as inactive or inconclusive.
SMILES,Cruzain Triton,Cruzain inh noDet
Cc1ccc(N2CCN(S(=O)(=O)c3ccc4[nH]c5c(c4c3)CCCCC5)CC2)c(C)c1,i,3.2µM
Cc1ccc(S(=O)(=O)NC(=O)c2ccc(-c3ccc(C)c4ccccc34)o2)cc1,25.1µM,i
N#C/C(=C\c1ccc(F)cc1)C(=O)NCC1CCCO1 (stereo not given),i,i
O=C(CNC(=O)c1ccco1)OCC(=O)c1cccc2ccccc12,i,i
CC(C)=CCc1c2c(c3occ(-c4ccc(O)c(O)c4)c(=O)c3c1O)C=CC(C)(C)O2,i,25µM!
CCc1c(C)sc(NC(=O)c2cc3nc(-c4ccc(OC)cc4)cc(C(F)(F)F)n3n2)c1C(=O)OC,i,i
CCOC(=O)c1c(C2COc3ccccc3O2)csc1NC(=O)c1ccccc1 (stereo not given),i,25µM
O=[N+]([O-])c1cc(-c2cnc3ccccc3n2)ccc1Oc1ccc(Br)cc1,i,25.1µM
CN(C)Cc1c(O)ccc2oc(Cc3ccccc3)cc12,i,i
CCc1nc2nc(C)c(NS(=O)(=O)c3ccc(C(C)(C)C)cc3)c(=O)n2[nH]1,i,i
COc1ccc(Cn2c(O)c(C=Nc3ccc(OC)cc3)c3ccccc3c2=O)cc1,i,13µM
CCn1c(=O)c2c(O)cc(=O)oc2c2ccccc21,i,i
N#Cc1c(NC(=O)Cn2cnc3ccccc3c2=O)oc(-c2ccccc2)c1-c1ccccc1,i,25.1µM
Cc1ccc(-c2nnn(CC(=O)N(c3ccccc3)C(C(=O)NC(C)(C)C)c3cccs3)n2)o1 (stereo not given),i,6.3µM
COc1cccc(C(=O)Oc2cc3c4c(c2)C(C)=CC(C)(C)N4C(=O)C3=O)c1,i,i
Cc1nn2cc(-c3ccc(-c4ccccc4)cc3)nc2s1,i,13µM
COc1ccc(Nc2nnc(SCC(=O)Nc3cc(C)on3)s2)cc1,i,i
CC[C@@H]1C(c2ccccc2)=NN(c2ccc(Br)cc2)[C@H]1C(=O)N1CCOC1=O,i,25µM
COc1cccc2sc(N3CCN(C(=O)CS(=O)(=O)c4ccc(Cl)cc4)CC3)nc12,i,?
COc1ccc(N2CCN(C(=O)C(CC(C)C)NS(=O)(=O)c3ccc4nc(C)sc4c3)CC2)cc1 (stereo not given),i,i
COc1ccccc1OCC(=O)Nc1oc(-c2ccccc2)c(-c2ccccc2)c1C#N,i,?
Cc1cc(C(=O)CN2C(=O)NC3(CCCc4ccccc43)C2=O)c(C)n1Cc1ccccc1 (stereo not given),i,25.1µM
Cc1ccc(C)c(NC(=O)Cn2c(=O)n(Cc3ccc4c(c3)OCO4)c(=O)c3ccccc32)c1,i,i
CCc1ccc(S(=O)(=O)Nc2cccc(-c3ccc(N4CCOCC4)nn3)c2)cc1,i,i
CC(C)[C@H](NC(=O)[C@H](CCCN=C(N)N)NC(=O)NC(Cc1ccccc1)C(=O)O)C(=O)NC(C=O)CCCN=C(N)N (stereo not given in full),0.035µM,0.032µM
SMILES,Cruzain Triton,Cruzain inh noDet
Cc1ccc(CNC(=O)c2sc3nc4n(c(=O)c3c2C)CCCC4)cc1,i,i
CCS(=O)(=O)c1ncc(Cl)c(C(=O)N(Cc2ccccc2)Cc2ccco2)n1,i,i
COc1ccccc1NC(=O)C1=C(C)Nc2c(C(=O)Nc3cccc(C)c3)cnn2C1c1ccccc1C (stereo not given),i,?
O=C(Nc1ccc(Cl)c(-c2nc3ccccc3o2)c1)c1ccc(-c2cccc([N+](=O)[O-])c2)o1,i,i
CCOC(=O)N1CCC(NC(=O)c2c(C)nn(-c3cccc(C)c3)c2-n2cccc2)CC1,i,?
O=C(CSc1nc2c([nH]c3ccccc32)c(=O)n1-c1ccc(Cl)cc1)NCC1CCCO1 (stereo not given),i,i
CS(=O)(=O)c1ccc2nc(NC(=O)c3cccc(NS(=O)(=O)c4ccc(F)c(F)c4)c3)sc2c1,i,i
O=C(OCc1cc(=O)n2nc(C3CCCCC3)sc2n1)c1ccc(F)cc1,i,i
CCOC(=O)c1cnc2cc(-c3ccc(Cl)cc3)nn2c1-c1ccccc1,i,i
COC(=O)c1cc(-c2ccccc2)sc1NC(=O)CN1C(=O)c2ccccc2C1=O,i,25.1µM
O=C(Nc1ccccc1-c1nnn(CC(=O)N2CCCc3ccccc32)n1)c1ccco1,i,?
COc1ccc(-c2csc(-c3c(N)c(C(=O)c4ccccc4)n4ccccc34)n2)cc1,i,?
COc1ccc(C2c3c(n(C)c4ccccc34)C(=O)N2CC(=O)Nc2ccc(Cl)cc2)cc1 (stereo not given),i,i
N[C@@]1(C(=O)O)CO[C@H]2[C@H](C(=O)O)[C@H]21,i,i
COc1ccc(C)cc1NC(=O)Cc1c(C(=O)O)c(C)cn1C,i,i
COc1ccccc1N/C(=N/c1nc(C)cc(C)n1)NC(C)=O,i,i
C#CCOc1ccc(C2C(C(=O)OC)=C(C)NC3=C2C(=O)c2ccccc23)cc1OCC (stereo not given),i,i
CC1CCCCC1NC(=O)COC(=O)c1ccccc1NC(=O)c1ccco1 (stereo not given),i,i
CCC(=O)Nc1ccc2nc(SCc3ccc(C)cc3)sc2c1,i,i

# Screening data as filed in PubChem.
